KDM5B inh = Primary screen for KDM5B Histone Demethylases FDH-coupled qHTS | 2.6% of 220,000 active | KDM5B demethylase, FDH-coupled NADH fluorescence (FDH is formaldehyde dehydrogenase) | Potency, µM (series often up to 57.7 µM), usual class: inhibitors; active = well fitted inhibition curve with a large enough effect; also: 0% is about no effect; nearly all actives have a fitted effect of over 70% in size
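Coupled FDH/NAD⁺ fluorescence readout. KDM5BΔAP 200 nM final; compound titration, 10 min RT preincubation; substrate mix 12.5 µM H3K4me3, 25 µM 2-OG, 50 µM Fe(II), 100 µM ascorbate, 0.25 mM NAD⁺, 0.25 U/mL FDH; ΔRFU over 30 min.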
* hit, by the source's call; i = inactive. The entries come from a sample that favours hits as a whole. Potency is read from the fitted curve at half-maximal effect.

SMILES	KDM5B inh
CCOC(=O)N1CCN(c2ccc(C(=O)O)cc2NS(=O)(=O)c2ccc(OC)c(Cl)c2)CC1	i
O=C(c1ccccc1F)N1CCC(N2CC3CCCN3C2=O)CC1 (configuration not stated)	i
Cc1cc(C)cc(OC(C)C(=O)Nc2cccc3cccnc23)c1 (configuration not stated)	i
CCN(Cc1ccc(OC)c(OC)c1)S(=O)(=O)c1cnn(C)c1	i
CO[C@@H]1COCC[C@H]1NC(=O)COc1cccc(-n2cnnn2)c1	i
COc1ccccc1-c1cnc(Nc2cccnc2OC)c2c1CCO2	35µM*
CCN1CCC2(Cc3ccccc3CN(C(=O)c3cccc(Cl)c3)C2)C1 (configuration not stated)	i
Cn1cnc2cc(-c3cccc4[nH]ncc34)cc(C(=O)NCc3cccnc3)c21	40µM*
Cc1cccc(OCC(=O)N[C@@H]2CN(c3ccncn3)C[C@H]2CN(C)C)c1	i
Cc1ccc(S(=O)(=O)NC[C@H]2OC[C@@H](NCC(C)(C)C)[C@@H]2O)cc1	i
CN(C)C(=O)N1CCCN(c2nc3ncccc3o2)CC1	28µM*
CCCCNC(=O)c1ccc2c(c1)n(Cc1cccc(OC)c1)c(=O)c1ccnn12	35µM*
COc1ccc(-c2nc(N3CCOCC3)cc3c2CN(Cc2ccccc2)C3=O)cc1OC	i
COC1CCN(C(=O)c2cnc3c(c2)N(C(=O)CCc2ccccc2)CCC3)CC1	i
COc1cccc(-c2cc3c(=O)n(CCNC(=O)C4CCN(C(C)=O)CC4)ccn3n2)c1	20µM*
CCn1ncc(-c2cc(C(=O)O)c3ccccc3n2)c1C	i
O=C(Nc1ccccc1I)c1cc[n+]([O-])cc1	i
COCCNC(=O)c1cc(-c2ccccc2C(F)(F)F)nc2onc(C3CCCN3)c12 (configuration not stated)	i
O=C(NC1CCCC1)c1cc(-c2ccc(Cl)c(Cl)c2)nc2ccccc12	i
CSc1cccc(NC(=O)N[C@H]2CCN(C(=O)c3cccn3C)[C@@H]2C(=O)N[C@H]2CCCNC2=O)c1	i
COCCN(C)C(=O)C(C)(C)Oc1nn(Cc2cccnc2)c2ccc(COC)cc12	i
O=C(COc1ccc2oc3c(c2c1)CCCC3)OCC(=O)c1ccc2c(c1)OCO2	i
CCCCCCc1ccc(OC(=O)c2cncc(Br)c2)cc1	i
CCCCc1ncc(-c2c(-c3ccccc3)ncn2CC2(CO)CCC2)[nH]1	i
CCCCN(C)C(=O)Cn1nc(C)c2sc(-c3ccccc3)nc2c1=O	28µM*
SMILES	KDM5B inh
c1cncc(Nc2cc3c(cn2)CN(Cc2c[nH]c4ccccc24)CCN3)c1	i
CCOc1cc(=O)n2c(c1C(=O)NC1CCc3ccccc31)CCCCC2 (configuration not stated)	i
COc1cccc(C(=O)NC2CCN(c3cnn(CC4CC4)c(=O)c3)CC2)c1OC	i
COc1ccccc1C(=O)NC1CCN(c2cn[nH]c(=O)c2)CC1	i
Cc1ccc(NC(=O)c2nn(Cc3ccccc3)c(=O)c3ccccc23)cc1Cl	i
c1ccc(CCCNc2nccc(-c3ccccn3)n2)nc1	28µM*
O=C(c1ccc2c(c1)OCO2)N1C2CCC1CN(Cc1cccnc1)C2	i
O=C(c1ccoc1)N1CCN(Cc2ccc(=O)n(CC3CC3)c2)CC1	i
Cc1ccc(C(=O)N2CCN(c3nnc4ccccn34)CC2)cc1	28µM*
Cc1oc(-c2cccc(C(F)(F)F)c2)cc1C(=O)NC(C)C	i
c1cc(CN2CCn3c(nnc3C3CCCNC3)C2)cs1 (configuration not stated)	i
COc1ccc(C(C)NC(=O)COc2ccc(NC(=O)C3CC3)cn2)cc1 (configuration not stated)	i
CN(C)S(=O)(=O)c1cccc(C(=O)OCc2nc3ccccc3o2)c1	i
COC(=O)C1=CN(CC(=O)Nc2cc(Cl)ccc2C)S(=O)(=O)N=C1C	i
Cn1nc(C(=O)Nc2nc(-c3ccc(F)cc3)cs2)c2ccccc2c1=O	i
CCOC(=O)C1(Cc2ccc(F)cc2F)CCCN(C(=O)c2cccnc2SC)C1 (configuration not stated)	i
O=C(NC1CCCC1)C1(c2cccc(Cl)c2)CCC1	i
O=C(C1CCCC1)N1Cc2ccccc2CC2(CCCN(Cc3ccccc3)C2)C1 (configuration not stated)	i
O=C(Cc1ccccc1)N1CCC2(CC1)CN(c1ncccn1)CC2CO (configuration not stated)	22µM*
O=C(CCSc1nc(Cl)nc2nc[nH]c12)N1CCN(Cc2ccccc2)CC1	i
Cc1nn(CC(=O)NCc2ccccc2)c(=O)c2nc(C(C)C)sc12	i
CN(Cc1ccccc1)C(=O)C[C@@H]1c2nc(NC(=O)C(C)(C)C)sc2C[C@@H]2[C@](C)(CO)[C@H](O)CC[C@]21C	i
COc1ccc(CNC(=O)c2cnc3cc(C)ccn3c2=O)cc1	i
c1ccc(-c2noc(-c3cncnc3Nc3ccc4c(c3)OCCO4)n2)cc1	i
COCc1ccc2c(c1)c(OC(C)(C)C(=O)NCc1cnccn1)nn2CCC(C)C	i
